Assay [1] in a line: qHTS assay for small molecule antagonists of the retinoid-related orphan receptor gamma (ROR-gamma) signaling pathway - cell viability counter screen (AID 720652; active = well fitted curve in the direction sought with a large enough effect in the repeat runs; an effect the other way counts as inactive or inconclusive;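 also: CHO reporter cells with doxycycline-induced ROR-gamma expression; compound exposure lasted 16 hr before ATP read; % is scaled to controls: 0 for no effect and ±100 for the full control effect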). In outline:
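Cytotoxicity counter screen: intracellular ATP (CellTiter-Glo luminescence) measured in the doxycycline-induced CHO RORE-luciferase reporter line after 16 hr compound exposure at 37 C, 5% CO2.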

The nature of assay [2]: qHTS assay for small molecule agonists of the antioxidant response element (ARE) signaling pathway measured by Nrf2-dependant transcriptional activity - cell viability counter screen (AID 720653; active = well fitted curve in the direction sought with a large enough effect in the repeat runs; an effect the other way counts as inactive or inconclusive; also: % is scaled to controls: 0 for no effect and ±100 for the full control effect). Conditions: ARE-bla HepG2 viability, CellTiter-Glo ATP luminescence, 16 h; stronger effect = lower value. In outline: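 Cytotoxicity counter screen: intracellular ATP quantified by CellTiter-Glo luminescence in the same ARE-bla HepG2 plates, after 16 h compound exposure and a 2 h beta-lactamase substrate step.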
For orientation: In qHTS, concentration-response curves come from the screen itself.

A short description of assay [3]: qHTS assay for cell viability of HEK293 cells (AID 743288). Also: % is scaled to controls: 0 for no effect and ±100 for the full control effect; nearly all actives have a fitted effect of over 50% in size. Particulars: ATP luminescence (CellTiter-Glo), 18 h, stronger effect = lower value. The procedure, abridged:
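Quantitative high-throughput screen: compounds were pinned onto parental HEK293 cells (2,000 per well) after a minimum 5 h settling at 37 C, incubated 18 h at 37 C, and intracellular ATP measured by luciferase luminescence.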

Assay [4] can be described thus: qHTS assay for cell viability of the p53RE-bla HCT-116 cell line (AID 743292). Also: % is scaled to controls: 0 for no effect and ±100 for the full control effect; nearly all actives have a fitted effect of over 55% in size. In outline: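 Compound-exposed HCT-116 (p53RE-bla) cells, 4,000 per well, were kept 16 h at 37 C following a 5 h preincubation. Cell number was estimated from total ATP by CellTiter-Glo luminescence read after 30 min at room temperature.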
A short description of assay [5]: qHTS Assay for Identifying Gametocytocidal Compounds (AID 743244). Also: potency is read from the fitted curve at half-maximal effect.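 As to max response: % is scaled to controls: 0 for no effect and ±100 for the full control effect; actives lower the fluorescent signal which means gametocytes are killed.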 Particulars: P. falciparum 3D7 stage III-V gametocytes, alamarBlue, 72 h; max response: stronger effect = lower value. In outline: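 Late gametocytes (III–V), P. falciparum 3D7; 72 h drug, then 24 h alamarBlue; resazurin reduction read by fluorescence.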
Assay [6] in a line: qHTS profiling for inhibitors of Plasmodium falciparum (3D7) proliferation (AID 743322; call rule not given here;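 also: infected erythrocytes exposed to compound for 72 h before lysis; 100% = DMSO vehicle wells and 0% = 0.29 µM artemisinin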). Particulars: P. falciparum 3D7 proliferation; at 28.7 µM (top of the series) unless noted. The procedure, abridged: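 Parasite DNA was quantified by SYBR Green I fluorescence (ex 485, em 535 nm) after overnight lysis in saponin/Triton buffer at room temperature. Cultures at 0.3% parasitemia and 2.5% hematocrit were first exposed to compound for 72 h at 37 C; signals were normalised to artemisinin (0.29 uM) and vehicle wells.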

Assay [7] can be described thus: qHTS profiling for inhibitors of Plasmodium falciparum (DD2) proliferation (AID 743323; call rule not given here). Particulars: lower = more inhibition; at 28.7 µM (top of the series) unless noted. The procedure, abridged: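 1536-well qHTS; infected RBCs 0.3% parasitemia/2.5% Hct final; cpd 72 h 37 C 5% CO2; lysis buffer + SYBR Green I, o/n RT dark; FI 485/535; norm. to 0.29 uM artemisinin and DMSO, plate-stack corrected.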

The target of assay [8] is T1, Hexokinase-4 (Homo sapiens) + Glucokinase regulatory protein (Homo sapiens) (UniProt P35557+Q14397). In words: qHTS assay for inhibitors of recombinant human GCK-GKRP interaction: Diaphorase-coupled assay (AID 743205). The procedure, abridged: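 Inhibitors of the GCK–GKRP complex relieve GKRP suppression of GCK, detected through a G6PDH–diaphorase cascade reducing resazurin. Human GST-GCK and FLAG-GKRP are used at 10 nM with 5 mM glucose and 0.4 mM ATP.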

For assay [9], the target named is T1, Hexokinase-4 (Homo sapiens) + Glucokinase regulatory protein (Homo sapiens). In words: qHTS assay for inhibitors of recombinant human GCK-GKRP interaction: ADP-Glo assay (AID 743206).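 Also: plate controls were DMSO plus enzyme for no effect and no enzyme for full effect.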 In outline:
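Pin-transferred compounds meet a 15 nM GST-GCK/15 nM FLAG-GKRP/2 uM S6P mix (dispense concentrations). ATP is then added to 0.4 mM final with 5 mM glucose, and the reaction runs 60 min at room temperature. ADP is quantified luminescently.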

The target is the same in assay [10]. In words: qHTS assay for inhibitors of recombinant human GCK-GKRP interaction: HTRF assay (AID 743207).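 Also: 0% = DMSO with GCK present and -100% = DMSO wells lacking GCK.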 The procedure, abridged: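 Steps: dispense GCK–GKRP complex (5 nM each, GST- and FLAG-tagged) with 2 uM S6P; pin in compounds; add XL665/Eu-cryptate-labelled antibodies; incubate 60 min at room temperature; read time-resolved FRET at 665 and 615 nm.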

Values joined by “and” are separate entries in the source; they are usually repeats but may differ in a detail not shown here. Identical values can stand only once. Records with an inconclusive call do not appear. Active and inactive are the calls of the source. Unless noted, calls follow the shape of the dose curve; as a rule, active = well fitted curve in the direction sought with a large enough effect; inconclusive = small, poorly fitted or top-dose-only effect, or another doubt; inactive = no such curve, though single readings can be large; an effect the other way counts as inactive or inconclusive.

T1 sequence (P35557 whole entry, looked up): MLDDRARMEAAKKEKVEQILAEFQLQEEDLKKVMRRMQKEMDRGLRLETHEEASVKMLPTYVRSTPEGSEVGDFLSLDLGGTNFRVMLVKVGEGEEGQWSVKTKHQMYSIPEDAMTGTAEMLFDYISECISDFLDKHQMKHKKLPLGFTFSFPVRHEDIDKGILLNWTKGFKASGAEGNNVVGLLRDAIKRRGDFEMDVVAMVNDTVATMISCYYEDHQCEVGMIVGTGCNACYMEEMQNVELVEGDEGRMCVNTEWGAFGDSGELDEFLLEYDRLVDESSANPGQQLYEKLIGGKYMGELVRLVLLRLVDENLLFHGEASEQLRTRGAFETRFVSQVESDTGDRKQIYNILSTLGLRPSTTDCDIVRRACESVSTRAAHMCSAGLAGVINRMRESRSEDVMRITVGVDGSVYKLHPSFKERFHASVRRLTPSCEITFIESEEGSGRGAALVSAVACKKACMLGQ
T1 sequence (Q14397 whole entry, looked up): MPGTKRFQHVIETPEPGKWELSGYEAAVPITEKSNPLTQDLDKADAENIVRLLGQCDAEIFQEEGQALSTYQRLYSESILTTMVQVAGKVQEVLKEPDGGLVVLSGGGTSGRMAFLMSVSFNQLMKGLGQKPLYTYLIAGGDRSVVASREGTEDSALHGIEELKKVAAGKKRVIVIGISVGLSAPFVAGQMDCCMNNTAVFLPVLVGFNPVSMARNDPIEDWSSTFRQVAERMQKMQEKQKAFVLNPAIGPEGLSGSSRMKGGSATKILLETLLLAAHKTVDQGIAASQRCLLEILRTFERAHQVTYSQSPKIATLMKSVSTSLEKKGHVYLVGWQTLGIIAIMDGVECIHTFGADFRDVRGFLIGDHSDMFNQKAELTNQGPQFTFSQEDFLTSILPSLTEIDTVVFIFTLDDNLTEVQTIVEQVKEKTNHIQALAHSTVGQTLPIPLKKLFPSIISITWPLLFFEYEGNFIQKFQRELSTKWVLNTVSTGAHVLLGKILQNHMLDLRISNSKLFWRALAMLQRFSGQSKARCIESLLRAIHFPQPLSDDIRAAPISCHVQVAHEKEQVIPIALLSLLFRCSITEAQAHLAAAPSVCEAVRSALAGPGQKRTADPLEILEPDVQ

`C[C@@H]1C[C@H]2[C@@H]3CCC4=CC(=O)C=C[C@]4(C)[C@@]3(F)[C@@H](O)C[C@]2(C)[C@@]1(O)C(=O)CO`: the compound was classed as inactive in assay [1] and in assay [4]. For the same compound, the max response is -1.58% (inactive) and -7.2% (inactive) in [2]; -1.33% (inactive) and -8.25% (inactive) in assay [3].
As for `CCCCN(CCCC)CC(O)c1cc(Cl)cc2c1-c1ccc(Cl)cc1C2=Cc1ccc(Cl)cc1` (stereo not drawn), in [5], the Potency was 0.059 µM (active).
As for `CC(C)(C)c1[nH]cnc1C=c1[nH]c(=O)c(=Cc2ccccc2)[nH]c1=O`, the max response in assay [5] was -26.5% (inactive).
For `Cc1cccc(Nc2nc(N[C@@H]3CCCC[C@H]3N)ncc2C(N)=O)c1`, in assay [5], the Potency is 9.35 µM (active). Moreover, the remaining parasite growth % (stronger effect = lower value) in assay [6] is 0.221%. In addition, the activity, percent of control in [7] was 4.78%.
On to `C[C@H]1O[C@@H](n2cc(F)c(=O)[nH]c2=O)[C@H](O)[C@H]1O`, for which the result in assay [8], in assay [9] and in [10] was inactive. The max response in assay [5] is 6.51% (inactive).
Take `Cc1cc2c(cc1C1(c3ccc(C(=O)O)cn3)CC1)C(C)(C)CCC2(C)C`: the max response in assay [5] is 8.43% (inactive). The remaining parasite growth % (stronger effect = lower value) in [6] was 101%. The same compound gave an activity, percent of control in [7] of 97.2%.
The like results for `CCC=CC[C@H]1C(=O)CC[C@@H]1CC(=O)OC` were, in that order, 12% (inactive), 94.5% and 93.1%.
Take `CN1CCN2c3ncccc3Cc3ccccc3C2C1` (stereo not drawn): in assay [5], the max response was 6.21% (inactive).
Still for that read-out and setting: the value for `O=C(O)c1nc(=O)[nH]c(=O)[nH]1` was 15.4% (inactive); that for `CC(C)CN(C[C@@H](O)[C@H](Cc1ccccc1)NC(=O)O[C@H]1CO[C@H]2OCC[C@H]21)S(=O)(=O)c1ccc(N)cc1` was -5.35% (inactive).
Same read-out and setting: the result for `CC(C)n1c(C=C[C@H](O)C[C@H](O)CC(=O)O)c(-c2ccc(F)cc2)c2ccccc21` reads -4.13% (inactive).

The values are drawn from PubChem BioAssay (NCATS).
